Assay outcomes (PubChem BioAssay)
LmPK inh = blocks Leishmania mexicana pyruvate kinase activity. Q27686. purified LmPK, Kinase-Glo ATP luminescence, 1 h. Potency, µM (series often up to 57.5 µM), inactives show at the highest dose activity change, negative = inhibition, most hits filed as inhibitors. 0.37% of 290,000 active. AID 1721; note: % is set by controls: 0 for no effect and ±100 for the full control effect
Target sequence (Q27686 whole entry, looked up): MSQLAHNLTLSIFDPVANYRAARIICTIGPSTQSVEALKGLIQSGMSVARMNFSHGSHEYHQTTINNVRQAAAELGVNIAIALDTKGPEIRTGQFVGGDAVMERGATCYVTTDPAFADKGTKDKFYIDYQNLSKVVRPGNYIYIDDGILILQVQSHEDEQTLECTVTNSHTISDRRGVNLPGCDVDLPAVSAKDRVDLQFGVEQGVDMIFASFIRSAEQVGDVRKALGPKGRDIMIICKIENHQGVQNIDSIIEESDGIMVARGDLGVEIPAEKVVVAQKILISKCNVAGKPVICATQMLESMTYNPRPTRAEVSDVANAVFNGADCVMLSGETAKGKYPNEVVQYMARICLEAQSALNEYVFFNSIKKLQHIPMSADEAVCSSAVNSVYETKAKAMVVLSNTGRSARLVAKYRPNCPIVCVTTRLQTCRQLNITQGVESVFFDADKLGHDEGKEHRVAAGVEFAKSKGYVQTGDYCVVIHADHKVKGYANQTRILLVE
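ATP generated from ADP (0.1 mM) and PEP (0.5 mM) by 0.1 nM LmPK over 1 h at room temperature (pH 7.2 imidazole buffer) was detected by coupled luciferase luminescence. Values were normalized to uninhibited and no-enzyme wells.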
Sm TGR block = blocks Schistosoma mansoni thioredoxin glutathione reductase; 3% of 360,000 active; purified TGR, DTNB reduction, TNB absorbance 405 nm; AID 485364; Potency, µM (doses to about 114 µM), inactives show top-dose activity change, negative = inhibition, hits mostly inhibitors; note: % is set by controls: 0 for no effect and ±100 for the full control effect; nearly all actives have a fitted effect of over 60% in size
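First, TGR (20 nM dispensed) and NADPH were mixed with compound. Second, a 15 min room-temperature incubation followed. Third, further NADPH and then DTNB were added to start the reaction. Finally, TNB absorbance was monitored kinetically.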
NS1 function inh = influenza NS1 inhibition; Potency, µM (highest dose often 46.1 µM), without a hit: at the highest dose activity, positive = more growth; 0.4% of 270,000 active; AID 2326; calls by dose curve; note: actives are rising curves; nearly all actives have a fitted effect of over 50% in size
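OD600 was taken as the measure of yeast growth restored by compound in an NS1-expressing S. cerevisiae strain. Cells had been washed out of glucose medium and diluted 1:100 into galactose -URA medium, pH 6.0.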
SARS PLP yeast = inhibitors of SARS-CoV papain-like protease in yeast; AID 485353; Potency, µM (series often up to 32.9 µM), for inactives: at the highest dose activity, positive = growth rescue, hits mostly activators; S. cerevisiae expressing SARS-CoV PLpro, growth rescue; 0.19% of 330,000 active; calls by dose curve; note: 0% is about no effect; nearly all actives have a fitted effect of over 55% in size
RE007 growth inh = less growth of the S. pombe RE007 Vpr strain | S. pombe RE007 Vpr strain, BacTiter-Glo ATP luminescence, 24 h | Potency, µM (doses to about 92.2 µM), inactives show at the highest dose activity change, negative = less growth, usual class: inhibitors | 0.21% of 360,000 active | AID 651644; active = well fitted falling curve with a large enough effect; inconclusive = small, poorly fitted or top-dose-only effect; inactive = no such curve, though single readings can be large or run the other way; note: % is set by controls: 0 for no effect and ±100 for the full control effect; nearly all actives have a fitted effect of over 50% in size
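Fission yeast strain RE007, carrying one chromosomally integrated HIV-1 vpr copy, was seeded at OD 0.01 in PMG+AL medium with 23 nL pinned compound. After 24 h at 30 °C and 99% humidity, viability was read by BacTiter-Glo luminescence.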
TbPYK inhibitor = inhibitors of Trypanosoma brucei pyruvate kinase | Q57TT1 | TbPYK enzyme, Kinase-Glo Plus ATP luminescence, 45 min | Potency, µM (series often up to 76.8 µM), inactives show at the top dose activity, negative = inhibition, actives largely listed as inhibitors | 0.12% of 410,000 active; note: % is set by controls: 0 for no effect and ±100 for the full control effect; nearly all actives have a fitted effect of over 50% in size
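Screened from lowest to highest concentration, compounds were pinned into TbPYK/substrate mixtures, and ADP (130 uM final) was added. Plates sat at room temperature for 45 min prior to Kinase-Glo Plus detection by luminescence.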
* hit, by the source's call; ? = inconclusive; / = no result shown. Only some compounds are listed: those with a hit (about 3.3% of all), similar ones and a draw of the others. Unless noted, calls come from the whole dose curve; as a rule, active = well fitted curve in the direction sought with a large enough effect; inconclusive = small, poorly fitted or top-dose-only effect, or another doubt; inactive = no such curve, though single readings can be large; an effect the other way counts as inactive or inconclusive. Potency is the fitted concentration of half-maximal effect.

SMILES	LmPK inh	Sm TGR block	NS1 function inh	SARS PLP yeast	RE007 growth inh	TbPYK inhibitor
CCc1ccc(NC(=O)CN2C(=O)C(c3ccc(F)cc3)=NC2(C)C)cc1	/	0%	/	/	/	5%
Brc1ccc(-c2nc(-c3ccccn3)no2)o1	32µM*	0%	-74%	-15%	?	-13%
COCc1cc(C)nc2sc(C(=O)Nc3ccccc3O)c(N)c12	/	-4%	/	/	/	20%
Cn1ccc2c(-c3ccc(C(=O)O)cc3)cc3c(c21)C1CCC3C1 (stereo not drawn)	/	/	/	/	45µM*	2%
Cc1cccc(C(=O)NNC(=O)/C=C/C(=O)O)c1	-13%	?	/	-1%	-3%	4%
O=C(CCl)N1N=C(c2ccco2)CC1c1ccco1 (stereo not drawn)	3%	6.3µM*	3%	7%	5%	-14%
COc1cc(C2Nc3c(F)cccc3C3C=CCC32)cc(Br)c1OC (stereo not drawn)	4%	20µM*	13%	-1%	0%	-17%
CC(=O)NC(Nc1c(C)n(C)n(-c2ccccc2)c1=O)C(Cl)(Cl)Cl (stereo not drawn)	1%	40µM*	/	-1%	-19%	1%
Cc1ccc(N2C(N)=C(C#N)C(c3cccnc3)C3=C2CC(C)(C)CC3=O)cc1 (stereo not drawn)	-1%	40µM*	5%	-1%	22%	-1%
CCOc1ccc(C(=O)NCc2ccncc2)cc1	-3%	14%	4%	-3%	-2%	-5%
CCOC(=O)c1c(C)oc(=O)c(CC)c1O	/	/	/	/	5%	-1%
CC(=O)Nc1ccc(-c2ccc3nnc(C)n3n2)cc1	8%	0%	/	2%	-6%	-6%
Cc1c(N/C=C(\Cl)C(=O)C(F)(F)F)c(=O)n(-c2ccccc2)n1C	12%	14µM*	-2%	-1%	7%	-2%
CCOC(=O)c1ccc(N2C(=O)CC(N3CCC(O)(c4ccc(Cl)cc4)CC3)C2=O)cc1 (stereo not drawn)	0%	22µM*	-41%	-36%	?	-2%
Cc1cc(C)c(S(=O)(=O)NCC(c2ccc(N(C)C)cc2)N2CCc3ccccc32)c(C)c1 (stereo not drawn)	/	-7%	/	/	/	-5%
COc1ccc(OCCCCn2c(C3CC(=O)N(c4cccc(Cl)c4)C3)nc3ccccc32)cc1 (stereo not drawn)	/	7%	/	/	/	1%
Cc1ccc2[nH]c(=O)c(CN(Cc3ccc4c(c3)OCO4)Cc3nnnn3Cc3ccco3)cc2c1	4%	?	?	-3%	9%	9%
COc1ccc(C(=O)c2cn(Cc3ccc(F)cc3)c3c(F)cc(F)cc3c2=O)cc1	/	5%	/	/	/	-1%
CCc1ccc(-c2nc(CS(=O)CC(=O)NCCc3ccccc3)c(C)o2)cc1 (stereo not drawn)	9%	10µM*	-2%	6%	3%	0%
Cc1ccc(-c2cc(C(=O)NC3=NCCS3)c3cc(Br)ccc3n2)o1	?	2.8µM*	?	13%	/	/
Clc1nc(CN2CCCCC2)nc2sc3c(c12)CCC3	1%	22µM*	7%	10%	-14%	3%
NC(N)=NC(N)=Nc1ccc(C(=O)O)cc1	/	/	-3%	/	/	/
O=C1CC(N2CCCc3ccccc32)C(=O)N1c1ccccc1Cl (stereo not drawn)	2%	20µM*	-2%	0%	-25%	-13%
CC(C)(C)OC(=O)N1CCC(c2c(C(=O)NCc3cccc(Cl)c3)cnn2-c2ccc(F)cc2)CC1	/	-5%	/	/	/	0%
O=C1c2cccc3c([N+](=O)[O-])ccc(c23)C(=O)N1CCc1ccccn1	-2%	?	3%	-1%	-9%	4%
SMILES	LmPK inh	Sm TGR block	NS1 function inh	SARS PLP yeast	RE007 growth inh	TbPYK inhibitor
O=C(O)[C@@H]1[C@H](C(=O)O)[C@H]2C(=O)C=C[C@H]1N2Cc1ccccc1	/	/	-1%	/	/	/
O=S(=O)(c1ccc(Br)cc1)c1nc(-c2ccco2)oc1NCC1CCCO1 (stereo not drawn)	5%	20µM*	/	-3%	14%	4%
O=C(NC(=S)NNS(=O)(=O)c1ccccc1)c1ccc([N+](=O)[O-])cc1	0%	20µM*	2%	-6%	?	-19%
CCC(O)c1nc2ccccc2n1Cc1cccc(Cl)c1 (stereo not drawn)	/	1%	/	/	/	2%
COc1ccc(C(NC(=O)/C=C\c2ccco2)c2ccc(OC)c(OC)c2)cc1 (stereo not drawn)	2%	13µM*	15%	-6%	-3%	?
Cc1ccc(S(=O)(=O)Nc2cc(C)c(O)c(Sc3n[nH]c(C)n3)c2)cc1	-6%	45µM*	16%	1%	2%	-17%
O=[n+]1ccn([O-])c2ccccc21	/	/	/	/	/	-4%
COc1ccc(C2SCC(=O)Nc3c2c(=O)[nH]n3C2CCCCCC2)cc1 (stereo not drawn)	-3%	40µM*	7%	-4%	13%	-13%
O=C(Nc1cccc(OCc2cc(=O)n3ccccc3n2)c1)Nc1cccc(C(F)(F)F)c1	/	7%	/	/	/	-9%
COc1ccccc1-c1nc(-c2ccccn2)no1	4.5µM*	6%	-57%	-18%	?	?
O=C(NCCCN1CCN(c2ccccc2F)CC1)c1ccc2nc(CCc3ccccc3)oc2c1	/	?	/	/	/	-3%
COc1ccc(S(=O)(=O)Nc2cc3c(cc2NCc2ccccc2)n(C)c(=O)n3C)cc1	/	0%	/	/	/	-2%
O=C(CCl)NC(=O)NC12CC3CC(CC(C3)C1)C2	-5%	8.9µM*	-67%	-16%	34%	0%
COC(=O)c1cc(S(=O)(=O)C(C)C)c(S(C)=O)s1 (stereo not drawn)	2%	35µM*	-1%	-2%	-1%	3%
CCOC(=O)c1c(NC(C)=O)sc2c(O)c(Br)cc(Br)c12	-7%	40µM*	21%	-50%	-10%	-17%
N=C1S/C(=C\c2ccco2)C(=O)N1c1ccc2c(c1)OCO2	-1%	/	2%	-1%	-22%	3%
